Consider 49 compounds from PubChem BioAssay AID652067 (The Scripps Research Institute Molecular Screening Center, 2013).

Screen size: about 370,000 compounds; about 5,400 (1.5%) were called active. This excerpt belongs to a sample that is enriched for actives. Unmarked numbers belong to inactive results.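 The calls were made as follows: active = activation above the mean of all tested compounds plus 3 SD (cut at about 5.5% in these data); inactive = the rest.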

The subject of this assay is DAF-12 nuclear receptor (Haemonchus contortus). Briefly: H. contortus DAF-12 nuclear receptor activators, primary screen, cell-based, luminescence, HEK293, lit1-tk-luc reporter (AID 652067).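 Also: 100% = response to 3 µM Δ7-dafachronic acid high control.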 The conditions noted are these: HEK293 hcDAF-12 lit1-tk-luc reporter, at 6.8 µM, hits give high values, 0% DMSO, 100% Δ7-dafachronic acid.
With `Cc1ccc(C2=CCN(C)C(=O)N2c2ccc(Cl)cc2)cc1`, the activation was -0.28%.

`Cc1nn(C(=O)c2ccoc2C)c(N)c1-c1ccccc1`: the activation is 12.4% (active).

Take `CC(Sc1nnc(CNC(=O)c2ccccc2F)n1C)C(=O)Nc1nccs1` (centres undefined): the activation was -0.26%.

For `O=C(NCc1cccnc1)c1nc(-c2cccs2)no1`, the activation is 5.95% (active).

Regarding `O=C1c2ccccc2C(c2nc3ccccc3[nH]2)N1c1ccccc1` (centres undefined), the activation was -0.51%.

Regarding `Cn1c(SCC(=O)c2ccccc2)ncc(C(=O)Nc2ccc(F)cc2)c1=O`, the activation is 0.15%.

As to `COc1ccc(OCc2cc(C(=O)NCC3(C)COC3)no2)c(Cl)c1`, the activation was 1.3%.

As for `Cc1ccc(Cc2c(-c3ccc(C)cc3)nc3c4ccccc4ccn23)cc1`, the activation was 4.63%.

On to `COc1ccc(CNS(=O)(=O)c2cc(Br)ccc2Br)cc1`, for which the activation was -0.97%.

On to `Cc1ccc(C2Nc3cccc4cccc(c34)N2)cc1`, for which the activation was 6.38% (active).

Turning to `COc1ccc(C2Nc3ccccc3C(=O)N2Cc2cccs2)cc1COc1c(C)cccc1C` (centres undefined), the activation was -0.71%.

Turning to `COc1cc(NC(=O)C2CCCN(S(=O)(=O)c3ccc(C(C)(C)C)cc3)C2)cc(OC)c1` (centres undefined), the activation is -1.6%.

With `O=C(NC(=S)Nc1cccc2c(O)cccc12)c1cccc(Br)c1`, the activation was 1.98%.

As to `O=C(CNS(=O)(=O)c1ccccc1F)N1CCN(c2ccccn2)CC1`, the activation was -0.84%.

`c1cnc(N2CCN(c3ccc4ccccc4n3)CC2)nc1`: the activation was 9.72% (active).

For the compound `O=C(c1ccccc1)c1ccc(-c2ccccc2C(=O)NC2CCCCN(Cc3ccc(Cl)cc3)C2=O)cc1` (centres undefined), the activation was -0.91%.

`Cc1cc(=O)[nH]c(SCC(=O)Nc2ccc(Cl)cc2C)n1`: the activation is -1.08%.

For `CCOc1ccccc1NC(=O)c1cccnc1`, the activation was -0.55%.

Turning to `C=CCN(Cc1ccc2c(c1)OCO2)C(C#CC1CC1)C(C)(C)C` (centres undefined), the activation is -0.69%.

For the compound `CCOc1ccccc1-c1cc(C(=O)N/N=C(\C)c2cccnc2)c2ccccc2n1`, the activation is 1.52%.

On to `Cc1ccc(OCc2nnc(SC/C=C/c3ccccc3)n2Cc2ccco2)cc1`, for which the activation was -1.14%.

Turning to `O=C(COc1cccc2c1CCNC2=O)NC1CCCCC1`, the activation was 0.88%.

On to `O=C(CCS(=O)(=O)c1ccccc1)Nc1ccc(Cl)c(Cl)c1`, for which the activation is 0.35%.

On to `O=S1(=O)c2c(NCc3ccco3)cccc2Oc2ccccc2CN1Cc1cn(Cc2cccc(C(F)(F)F)c2)nn1`, for which the activation is -2.46%.

Turning to `COC(=O)C1=C(C)N(Cc2ccc(C(F)(F)F)cc2)C(=NCc2ccccc2)NC1c1ccccc1C(F)(F)F` (centres undefined), the activation was 0.56%.

Consider `COCc1ccc(C(=O)N2CCc3c([nH]c4ccccc34)C2c2ccccn2)s1` (centres undefined), for which the activation is 0.63%.

Consider `CC(C)(C)NC(=O)C(c1ccncc1)N(C(=O)CNC(=O)c1ccco1)c1ccc2c(c1)OCO2` (centres undefined), for which the activation is 6.8% (active).

Consider `O=C(Nc1cccc(Cl)c1)OC1CC2CC1[C@H]1CCCCN1[C@H]2Cc1ccccc1` (some centres undefined), for which the activation was -1.09%.

As for `CCOc1ccc(NC(=O)C2CCCN(C(=O)Nc3ccccc3)C2)cc1` (centres undefined), the activation was -0.89%.

For `CC(CCc1ccccc1)NCC(O)c1cccc([N+](=O)[O-])c1` (centres undefined), the activation was -0.61%.

As to `CCCCn1c(N)c(N(CC(C)C)C(=O)c2cccc(S(=O)(=O)N3CC(C)OC(C)C3)c2)c(=O)[nH]c1=O` (centres undefined), the activation is 6.01% (active).

`CCCCNC(=O)C[C@H]1C(=O)N(Cc2ccc(OC)cc2)C2=CCCC[C@@]21C(=O)OCC`: the activation was -4.06%.

On to `CC(=O)C1=C(C)N(Cc2ccccc2)C(=S)NC1c1cccc(Br)c1` (centres undefined), for which the activation is 1.52%.

As for `Cc1ccc(-n2c(SCC(=O)Nc3cccc4ccccc34)nnc2-c2ccccn2)cc1`, the activation was 0.59%.

In the case of `Cc1ccc(OCc2nc3ccccc3n2C)cc1`, the activation was 11.3% (active).

`CC(=O)/C(=N\Nc1ccc(Cl)cc1Cl)Sc1cccc2cccnc12`: the activation is -1.47%.

`Cc1c(Cl)cccc1NC(=O)Nc1ccc(C(=O)N2CCCC2)cc1`: the activation was -1.91%.

On to `Cc1cccnc1NC(=O)Cn1c(=O)oc2ccccc21`, for which the activation was 6.75% (active).

Take `C=CCn1c(=NC(=O)c2ccc(S(=O)(=O)N3CCCC3)cc2)sc2cc(NC(C)=O)ccc21`: the activation is -1.46%.

For the compound `COc1cccc(CN(C)C(=O)CC23CC4CC(CC(C4)C2)C3)c1OC`, the activation was -1.43%.

With `COC(=O)[C@]12C[C@H](CC(=O)NCc3ccccc3)C(=O)N(CCc3ccc(OC)c(OC)c3)C1=C[C@H](C(C)(C)C)O[C@@H]2C`, the activation is -2.1%.

In the case of `CCOC(=O)c1cc2c(nc1NC(=S)Nc1ccccc1)CC(C)(CC)OC2` (centres undefined), the activation is -0.86%.

`O=[N+]([O-])c1ccc2oc(-c3cccc(O)c3)nc2c1`: the activation was 15.4% (active).

As to `COCCNC(=O)c1ccccc1-c1nc(-c2ccccc2Cl)no1`, the activation was 2.6%.

Turning to `CC(=O)c1ccc(N=C2SCCCN2C(=O)C2CCCCC2)cc1`, the activation is 1.46%.

For `CN(C)CC(=O)N[C@@H]1C[C@@H]2O[C@H](CO)CC[C@@H]2O[C@@H]1CCc1ccc(C#Cc2ccccc2)cc1`, the activation was -2.47%.

Take `Cc1csc(NC(=O)CN2CCCCCC2)n1`: the activation was 0.84%.

Regarding `COc1ccc(C(=O)CC(=O)c2ccc(C)cc2)c(O)c1`, the activation was -0.09%.

In the case of `O=C(c1c[nH]c2ccccc12)N1CCC(Oc2cccnc2)CC1`, the activation is 1.45%.
